From PubChem BioAssay AID1422 (Emory University Molecular Libraries Screening Center, 2008) come the findings set out here.

Several values for one entry are separate records, joined by “and”; a condition that tells them apart may be missing. Equal values may be shown once. Hit rate of the full screen: of about 260,000 compounds, about 1,300 (0.5%) were called active.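 Rule for the calls: active = percent inhibition above 40 after rounding to a whole number; inactive = the rest.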 The sample as a whole holds a higher share of actives than the screen did. More than one record can exist for a structure, and the calls need not agree.

For this experiment, the target named is Prostaglandin E2 receptor EP2 subtype (Homo sapiens) (UniProt P43116). Briefly: blockers of PGE2-driven EP2 cAMP signalling – TR-FRET cAMP, C6 glioma cells, primary screen (AID 1422).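 Note: rat C6 glioma host cells with rolipram phosphodiesterase inhibitor present; the protocol text gives 20 µM as final concentration.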 As to conditions: C6 glioma cells expressing human EP2, cAMP TR-FRET; at 25 µM; stronger effect = higher value; cells stimulated with saturating PGE2. In general terms: Time-resolved FRET reads energy transfer from a long-lived donor to a nearby acceptor.
Prostaglandin E2 receptor EP2 subtype (Homo sapiens), sequence (P43116 whole entry, looked up): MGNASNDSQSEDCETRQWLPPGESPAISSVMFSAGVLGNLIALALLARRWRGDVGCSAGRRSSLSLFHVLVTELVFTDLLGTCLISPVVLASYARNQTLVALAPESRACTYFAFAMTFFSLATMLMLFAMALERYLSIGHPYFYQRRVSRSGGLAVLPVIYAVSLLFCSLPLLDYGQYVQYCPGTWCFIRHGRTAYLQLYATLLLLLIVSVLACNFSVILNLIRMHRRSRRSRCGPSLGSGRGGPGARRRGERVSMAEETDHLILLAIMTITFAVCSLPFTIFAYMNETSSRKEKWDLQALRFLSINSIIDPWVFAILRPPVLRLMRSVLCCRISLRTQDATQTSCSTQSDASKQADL
By inhibition is commonly meant the relative decrease from the control value, in per cent. For `O=C(Nc1ccc2oc(-c3cccnc3)nc2c1)c1cccc2ccccc12`, the inhibition is 10.6% (inactive).
The figure for `CC(C)(C)C1=NN(CC(=O)NCCc2ccco2)C(=O)c2cc3ccccc3n2C1` is 11.5% (inactive); for `CCCC(c1nnnn1C1CCCCC1)N1CCN(c2ccccc2)CC1` (configuration not stated) it is 5.51% (inactive); for `Cc1ccc(C)c2[nH]c(=O)c(C(c3nnnn3Cc3ccc(F)cc3)N3CCc4ccccc4C3)cc12` (configuration not stated) it is 6.97% (inactive).
For the molecule `O=C(Nc1ccccc1Cl)/C(Cl)=C(\Cl)S(=O)c1ccccc1` (configuration not stated), the inhibition was 57.5% (active).
The figure for `OC(CN1CCC(O)(c2cccc(C(F)(F)F)c2)CC1)c1ccccc1` (configuration not stated) is 5.58% (inactive); for `Cc1c(O)c(Br)c(C)c(O)c1Br` (tested in a mixture with another compound) it is 105% (active); for `Cc1ncc([N+](=O)[O-])n1Cc1nnc(N)s1` it is 11.5% (inactive).
The figure for `c1ccc2c(c1)OCC(CNc1ncnc3nc[nH]c13)O2` (configuration not stated) is 10.3% (inactive).
`COc1cc(OC)cc(-n2nnnc2SCC(=O)N2CCN(C)CC2)c1`: the inhibition was 10.8% (inactive).
The figure for `CC(Sc1nnc(-c2cccnc2)n1-c1ccccc1)C(=O)Nc1ccc(N)cc1` (configuration not stated) is 14.6% (inactive); for `NC(N)=N/N=C/c1ccc(Cl)c([N+](=O)[O-])c1` it is 5.88% (inactive).
The figure for `Cc1cc(NC(=O)COC(=O)COc2ccc(Cl)cc2C)c([N+](=O)[O-])cc1C` is 5.32% (inactive); for `CCn1cc(/C=C/c2nc3ccccc3c(=O)n2C)c2ccccc21` it is 16.1% (inactive).
The value for `CN(C)c1ncc(CN2CCC(O)(c3ccccc3F)CC2)cn1` was 5.6% (inactive); that for `O=c1[nH]c2cc3c(cc2cc1C(c1nnnn1C1CCCCC1)N1CCCCC1)OCCO3` (configuration not stated) was 6.82% (inactive).
`CCOc1cc(-c2cc(-c3ccc(OC)cc3)nc(N)c2C#N)ccc1O`: the inhibition was 13.6% (inactive) and 5.97% (inactive).
The figure for `COc1ccc(C(O)CN2CCC(O)(c3ccc4c(c3)OCO4)CC2)cc1` (configuration not stated) is 6.32% (inactive).
For `COc1cc(C2C(C(=O)c3ccc(C)o3)=C(O)C(=O)N2Cc2cccnc2)ccc1O` (configuration not stated), the inhibition was -0.43% (inactive).
The figure for `O=C1C=CC(=O)N1c1ccc(N2CCCCC2)cc1` is 106% (active).
The value for `COc1ccccc1NC(=O)c1sc(NC(=O)c2cccc(C)c2)c(C#N)c1C` was 11.9% (inactive); that for `CC(=O)Nc1cc(C(=O)O)ccc1S(=O)(=O)c1ccc(Cl)cc1` was 5.25% (inactive); that for `Cc1sc(NC(=O)Cn2c(=O)sc3ccccc32)c(C#N)c1C` was 7.54% (inactive).
The value for `CC(C)(C)NC(=O)Cn1nc(-c2nccc3ccccc23)oc1=O` was 2.81% (inactive); that for `O=C(Nn1c(-c2ccccc2)nc2ccccc2c1=O)c1ccc([N+](=O)[O-])cc1` was 6.91% (inactive).
For `Fc1ccc2[nH]c3c(N4CCSCC4)ncnc3c2c1`, the inhibition was 59.2% (active).
The value for `COc1cccc(/C=N/Nc2cc(C)nc(-c3ccccc3O)n2)c1O` was 39.9% (active); that for `CN(C)c1ccc(C=C2C(=O)OC3(CCCC3)OC2=O)cc1` was 41.7% (active) and 7.71% (inactive); that for `CCn1c(=O)n(CC)c2cc(CN(Cc3ccc(C)s3)CC(C)O)ccc21` (configuration not stated) was 1.95% (inactive).
Turning to `N#CCN1CCN(c2ncnc3sc4c(c23)CCCC4)CC1`, the inhibition was 12.8% (inactive).
The value for `COc1ccccc1NC(=S)N(Cc1cc2cccc(C)c2[nH]c1=O)CC1CCCO1` (configuration not stated) was 15.9% (inactive); that for `Cc1ccc(N2CCCC2=O)cc1S(=O)(=O)NC1CCCNC1=O` (configuration not stated) was 5.07% (inactive); that for `Cc1ccc2c(c1)C1CN(C)CCC1N2C(=S)Nc1ccc(OC(F)F)cc1` (configuration not stated) was 112% (active).
The value for `Cc1cccc2cc(CN(Cc3ccco3)S(=O)(=O)c3cccc4nsnc34)c(=O)[nH]c12` was 24.1% (inactive); that for `COc1ccc(C2(NC(=O)c3noc(C)c3Cn3cccn3)CCCCC2)cc1` was 7.45% (inactive); that for `O=c1c2ccc(Br)c3cccc(c32)c2nc3ccccc3n12` was 6.4% (inactive).
The figure for `Cc1ccccc1C(=O)Nc1ccc(N2CCCCCC2)cc1` is -0.3% (inactive).
On to `COC(=O)c1ccccc1NC(=O)CSc1nnc2c(C)cc3cc4c(cc3n12)OCCO4`, for which the inhibition is 7.88% (inactive).
The figure for `CCCc1[nH]nc2c1C(C1CC=CCC1)C(C#N)=C(N)O2` (configuration not stated) is 3.84% (inactive); for `C=CCOc1cccc(C2C(C(=O)c3ccc(C)o3)=C(O)C(=O)N2c2nnc(C)s2)c1` (configuration not stated) it is 45.8% (active); for `CC(=O)Nc1ccc(S(=O)(=O)Nc2nc(-c3ccc(C(C)(C)C)cc3)cs2)cc1` it is 4.4% (inactive).
In the case of `Clc1ccc(Nc2ncnc3c2nnn3Cc2ccccc2)cc1`, the inhibition was 7.31% (inactive).
The value for `O=C(NCc1ccccc1)C(=O)c1c[nH]c2ccccc12` was 12.1% (inactive).
The figure for `Cc1ccc(-n2ccc(=O)c(C(=O)O)n2)cc1` is 11.4% (inactive); for `Cc1cc(Cl)ccc1OCC(=O)Oc1c(Cl)c(Cl)c(Cl)c(Cl)c1Cl` it is 50.2% (active).
The figure for `O=C(NC1CCCC1)C(c1ccccc1F)N(Cc1ccco1)C(=O)Cc1c[nH]c2ccccc12` (configuration not stated) is 11.9% (inactive); for `O=C1c2cccc3cc(Br)cc(c23)C(=O)N1Nc1ccccc1` it is 7.35% (inactive); for `Oc1ccccc1-c1nc2cnccn2c1NCc1ccccc1` it is 9.33% (inactive).
For `CC(C)OCCCNc1ncnc2c1[nH]c1ccc(F)cc12`, the inhibition is 46.2% (active).
The value for `Clc1ccc(Nc2nc3nonc3n3nnnc23)cc1` was 91.1% (active); that for `Cc1c(NC(=O)c2cc(-c3ccc(Cl)s3)nc3ccccc23)c(=O)n(-c2ccccc2)n1C` was 13.1% (inactive); that for `Cc1ccc(-c2nc(C)sc2CC(=O)O)cc1` was 8.08% (inactive).
The figure for `COc1ccc(C(=O)O/N=C(\N)Cc2ccc(Cl)cc2Cl)cc1OC` is 14.2% (inactive); for `COc1ccc2[nH]c3ccc(OC)cc3c2c1` it is 6.17% (inactive).
The figure for `CCN1CCN(C(=O)c2sc3ccccc3c2Cl)CC1` is 9.4% (inactive); for `C=COCCNC(=O)Cn1nc(C)n2c(cc3occc32)c1=O` it is 7.9% (inactive); for `O=c1oc2ccccc2cc1-c1csc(Nc2cccc(O)c2)n1` it is 117% (active).
